Where “and” joins values, the source holds several entries; their conditions need not be identical. Equal entries are not always repeated. The whole screen tested about 5,500 compounds, of which about 2,000 (36%) were called active. Another 18% or so got no clear call; they are omitted. No stated cut-off is given here; in the data, active means normalized growth mostly below about 0.91 (no sharp cut-off); inconclusive means no clear call, values can overlap the other calls; inactive means mostly above about 0.92. The list shows a part of the results.
Assay: chemical genetic growth profiling, strain panel (AID 1159580);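 further: tested at 20 µM; growth read once vehicle control cultures reached saturation at 30 °C; 1 = growth at the plate median or of vehicle wells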
Settings: S. cerevisiae deletion strains, growth OD

Measured: normalized growth

CCCCOc1ccc(OCCCN2CCOCC2)cc1
active: locus YAL021C, strain ccr4, stronger effect = lower value 0.829 | locus YAL026C, strain drs2, stronger effect = lower value 0.0964 | locus YBR021W, strain FUR4, stronger effect = lower value 1.16 [resistant] | locus YBR279W, strain paf1, stronger effect = lower value 0.918 | locus YDL035C, strain GPR1, stronger effect = lower value 0.855 | locus YDL134C, strain PPH21, stronger effect = lower value 0.823 | locus YDL192W, strain arf1, stronger effect = lower value 0.893 | locus YDR069C, strain doa4, stronger effect = lower value 0.883 | locus YDR101C, strain arx1, stronger effect = lower value 0.916 | locus YDR195W, strain ref2 1.21 [resistant] | locus YDR318W, strain mcm21, stronger effect = lower value 0.884 | locus YDR335W, strain msn5, stronger effect = lower value 0.904 | locus YDR388W, stronger effect = lower value 0.9 | locus YDR502C, strain sam2, stronger effect = lower value 0.872 | locus YER015W, strain faa2, stronger effect = lower value 0.925 | locus YER155C, strain BEM2 (second series), stronger effect = lower value 0.407 | locus YER167W, strain BCK2, stronger effect = lower value 0.838 | locus YFR010W, strain ubp6, stronger effect = lower value 0.884 | locus YGL086W, strain mad1, stronger effect = lower value 0.906 | locus YGL248W, strain PDE1, stronger effect = lower value 0.863 | locus YGR078C, strain PAC10, stronger effect = lower value 0.828 | locus YGR135W, strain pre9, stronger effect = lower value 0.784 | locus YGR229C, strain SMI1, stronger effect = lower value 0.598 | locus YGR252W, strain gcn5, stronger effect = lower value 0.588 | locus YHR013C, strain ard1, stronger effect = lower value 0.799 | locus YHR142W, strain chs7, stronger effect = lower value 0.817 | locus YIL066C, strain RNR3, stronger effect = lower value 0.719 | locus YJL129C, strain trk1, stronger effect = lower value 0.805 | locus YJL166W, strain qcr8, stronger effect = lower value 0.89 | locus YJL187C, strain SWE1 (second series), stronger effect = lower value 0.855
0.911 (active) and 0.965 (inactive): locus YHR030C, strain SLT2, stronger effect = lower value
0.653 (active) and 0.972 (inactive): locus YJL095W, strain BCK1, stronger effect = lower value
inactive: locus YAL013W, strain DEP1, stronger effect = lower value 0.994 | locus YAL030W, strain snc1, stronger effect = lower value 0.988 | locus YBL061C, strain skt5, stronger effect = lower value 0.955 | locus YBR009C, strain hhf1, stronger effect = lower value 0.96 | locus YBR023C, strain chs3, stronger effect = lower value 0.946 | locus YBR171W, strain sec66, stronger effect = lower value 0.942 | locus YBR229C, strain ROT2, stronger effect = lower value 1 | locus YBR231C, strain swc5, stronger effect = lower value 0.935 | locus YCL011C, strain gbp2, stronger effect = lower value 0.966 | locus YCL016C, strain dcc1, stronger effect = lower value 0.928 | locus YCL029C, strain bik1, stronger effect = lower value 0.938 | locus YCL069W, strain vba3, stronger effect = lower value 0.995 | locus YCR088W, strain abp1, stronger effect = lower value 0.997 | locus YDL005C, strain med2, stronger effect = lower value 1 | locus YDL040C, strain nat1, stronger effect = lower value 0.987 | locus YDL074C, strain BRE1, stronger effect = lower value 0.841 | locus YDL101C, strain DUN1, stronger effect = lower value 0.963 | locus YDL185W, strain tfp1, stronger effect = lower value 0.979 | locus YDR001C, strain nth1, stronger effect = lower value 0.983 | locus YDR137W, strain rgp1, stronger effect = lower value 0.913 | locus YDR150W, strain NUM1, stronger effect = lower value 0.984 | locus YDR159W, strain sac3, stronger effect = lower value 0.943 | locus YDR162C, strain NBP2, stronger effect = lower value 0.952 | locus YDR297W, strain sur2, stronger effect = lower value 0.968 | locus YDR334W, strain swr1, stronger effect = lower value 0.947 | locus YDR392W, strain spt3, stronger effect = lower value 0.868 | locus YEL003W, strain gim4, stronger effect = lower value 0.918 | locus YEL037C, strain rad23, stronger effect = lower value 0.98 | locus YEL061C, strain CIN8 (second series), stronger effect = lower value 0.973 | locus YEL061C, strain CIN8, stronger effect = lower value 0.931 | locus YER016W, strain bim1, stronger effect = lower value 0.983 | locus YER110C, stronger effect = lower value 0.922 | locus YER111C, strain swi4, stronger effect = lower value 0.962 | locus YER155C, strain BEM2, stronger effect = lower value 1.04 | locus YGL078C, strain dbp3, stronger effect = lower value 0.966 | locus YGL167C, strain pmr1, stronger effect = lower value 0.966 | locus YGL173C, strain kem1, stronger effect = lower value 0.929 | locus YGL227W, strain vid30, stronger effect = lower value 0.966 | locus YGL240W, strain doc1, stronger effect = lower value 0.965 | locus YGL253W, strain hxk2, stronger effect = lower value 0.94 | locus YHR027C, strain rpn1, stronger effect = lower value 0.953 | locus YHR079C, strain IRE1 (second series), stronger effect = lower value 0.93 | locus YHR079C, strain IRE1, stronger effect = lower value 0.979 | locus YHR094C, strain hxt1, stronger effect = lower value 0.997 | locus YHR129C, strain ARP1, stronger effect = lower value 0.99 | locus YHR200W, strain rpn10, stronger effect = lower value 0.961 | locus YIL073C, strain SPO22, stronger effect = lower value 0.804 | locus YIL125W, strain kgd1, stronger effect = lower value 1 | locus YIR030C, strain dcg1, stronger effect = lower value 0.976 | locus YJL092W, strain hpr5, stronger effect = lower value 0.992 | locus YJL095W, strain BCK1 (second series), stronger effect = lower value 0.962 | locus YJL115W, strain asf1, stronger effect = lower value 0.954 | locus YJL134W, strain LCB3, stronger effect = lower value 0.999 | locus YJL154C, strain vps35, stronger effect = lower value 0.995 | locus YJL164C, strain tpk1, stronger effect = lower value 0.918 | locus YJL168C, strain set2, stronger effect = lower value 0.976 | locus YJL187C, strain SWE1, stronger effect = lower value 0.957 | locus YJR043C, strain POL32, stronger effect = lower value 0.934 | locus YJR066W, strain TOR1, stronger effect = lower value 0.884

Source: PubChem BioAssay AID1159580 (chemical genetic matrix, 2015)
